Measurements: PubChem BioAssay (Tox21)
Results filed as inconclusive are left out. Where a call stands in place of a potency, no number is given. A number with no mark means an inactive call. Active and inactive are the calls of the source. Unless noted, calls come from the whole dose curve; as a rule, active = well fitted curve in the direction sought with a large enough effect in the repeat runs; inconclusive = weak or mixed curves; inactive = no such curve, though single readings can be large; an effect the other way counts as inactive or inconclusive.

Target: Retinoic acid receptor RXR-alpha (Homo sapiens) (UniProt P19793)
Test: qHTS assay to identify small molecule agonists of the RXR signaling pathway (AID 1159527; calls by dose curve; note: nearly all actives have a fitted effect of over 35% in size)
Conditions: HEK293T RXRa-UAS-bla, beta-lactamase ratio, 16 h; series mostly up to 76.8 µM
In short: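 16 hr incubation of compound-treated RXR-alpha-UAS-bla HEK 293T cells (2% charcoal-stripped FBS, 37 C) preceded a 2 hr room-temperature LiveBLAzer FRET substrate step and blue/green fluorescence measurement.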

Sequence of Retinoic acid receptor RXR-alpha (Homo sapiens) (P19793 whole entry, looked up): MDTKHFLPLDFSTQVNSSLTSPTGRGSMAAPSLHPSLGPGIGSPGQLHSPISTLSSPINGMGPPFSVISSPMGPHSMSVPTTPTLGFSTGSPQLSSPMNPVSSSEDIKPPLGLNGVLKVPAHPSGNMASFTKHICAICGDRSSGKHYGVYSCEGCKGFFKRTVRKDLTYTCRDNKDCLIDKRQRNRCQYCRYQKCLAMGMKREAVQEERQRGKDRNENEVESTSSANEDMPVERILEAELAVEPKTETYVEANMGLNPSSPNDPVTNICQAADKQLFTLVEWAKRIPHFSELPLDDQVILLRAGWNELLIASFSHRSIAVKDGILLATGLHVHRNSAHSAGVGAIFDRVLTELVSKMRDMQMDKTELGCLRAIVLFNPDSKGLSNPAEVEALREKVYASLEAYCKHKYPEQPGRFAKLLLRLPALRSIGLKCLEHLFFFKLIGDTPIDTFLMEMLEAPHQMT

Question: With `Nc1cccc(O)c1` as the compound, how does the Potency read?
Answer: Its Potency is “inactive”.

Question: Which Potency does the source give for `Cc1ccc2ccc(Cl)cc2n1` here?
Answer: The Potency was “inactive”.

Question: With `O=S(=O)(O)c1ccc2cc(O)c(S(=O)(=O)O)cc2c1` as the compound, how does the Potency read?
Answer: The Potency was “inactive”.

Question: Which Potency does the source give for `O=C1c2ccccc2C(=O)c2cc(S(=O)(=O)O)ccc21` here?
Answer: Its Potency is “inactive”.

Question: Which Potency does the source give for `CC(=O)/C=C/C1C(C)=CCC(C)C1(C)C` (stereo unspecified) here?
Answer: The Potency was “inactive”.

Question: With `CCCOC(=O)C(C)O` (stereo unspecified) as the compound, how does the Potency read?
Answer: Its Potency is “inactive”.

Question: Which activation does the source give for `COC(=O)C1CC(=O)C(C(=O)OC)CC1=O` (stereo unspecified) here?
Answer: The activation was 10.5% [at 6.98 µM].

Question: Which Potency does the source give for `Oc1ccccc1-c1nnco1` here?
Answer: Its Potency is “inactive”.

Question: With `O=C(O)c1ccc(Cl)cc1Cl` as the compound, how does the Potency read?
Answer: The Potency was “inactive”.

Question: Which Potency does the source give for `O=C1c2ccccc2C(=O)C1c1ccccc1` here?
Answer: Its Potency is “inactive”.

Question: For `BrCc1cccc(Oc2ccccc2)c1`, which Potency is on record?
Answer: The Potency was “inactive”.

Question: For `CCOCCOC(=O)/C=C/c1ccc(OC)cc1`, which Potency is on record?
Answer: Its Potency is “inactive”.

Question: With `CC(C)=CCOC(=O)c1ccccc1` as the compound, how does the Potency read?
Answer: The Potency was “inactive”.

Question: With `O=C(/N=N/C(=O)OCc1ccccc1)OCc1ccccc1` as the compound, how does the Potency read?
Answer: Its Potency is “inactive”.

Question: For `CC(=O)Nc1ccc(S(=O)(=O)Nc2ccc([N+](=O)[O-])cc2)cc1`, which Potency is on record?
Answer: Its Potency is “inactive”.

Test system: not listed separately
Test: qHTS assay to identify small molecule agonists of the RXR signaling pathway - cell viability counter screen (AID 1159529);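 note: HEK 293T cells carrying an RXR-alpha UAS beta-lactamase reporter; nearly all actives have a fitted effect of over 50% in size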
Conditions: RXR-alpha-bla HEK293T viability, CellTiter-Glo, 16 h; series mostly up to 76.8 µM
In short: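 In this parallel viability measure, GeneBLAzer RXR-alpha HEK 293T cells (2% charcoal-stripped FBS) were given a 5 hr preincubation, treated with compounds 16 hr at 37 C, and read by CellTiter-Glo luminescence.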

Question: With `NNc1nnc(NN)c2ccccc12` as the compound, how does the outcome read?
Answer: Its outcome is “inactive”.

Question: For `CC(=O)OC(C)OC(=O)C(C)c1ccc(-c2ccccc2)c(F)c1` (stereo unspecified), which outcome is on record?
Answer: The outcome was “inactive”.

Question: With `NCCN1CCOCC1` as the compound, how does the outcome read?
Answer: Its outcome is “inactive”.

Question: With `O=P(O)(O)OP(=O)(O)O` as the compound, how does the outcome read?
Answer: The outcome was “inactive”.

Question: Which outcome does the source give for `Cc1cccc2nccnc12` here?
Answer: Its outcome is “inactive”.

Question: With `O=C(OCC1(COC(=O)c2cccnc2)CCCC(COC(=O)c2cccnc2)(COC(=O)c2cccnc2)C1O)c1cccnc1` as the compound, how does the outcome read?
Answer: Its outcome is “inactive”.

Question: With `C=CC(OCC)OCC` as the compound, how does the outcome read?
Answer: Its outcome is “inactive”.

Question: Which outcome does the source give for `C#CC(C)N(C)C(=O)Nc1ccc(Cl)cc1` (stereo unspecified) here?
Answer: The outcome was “inactive”.

Question: With `c1ccc2c(c1)ccc1c3ccccc3ccc21` as the compound, how does the outcome read?
Answer: Its outcome is “inactive”.

Question: Which outcome does the source give for `N[C@@H](CCC(=O)Nc1ccc([N+](=O)[O-])cc1)C(=O)O` here?
Answer: The outcome was “inactive”.

Question: With `CC(COC(C)(C)C)OCCCO` (stereo unspecified) as the compound, how does the outcome read?
Answer: The outcome was “inactive”.

Question: Which outcome does the source give for `CCOC(=O)/C=C/c1ccccc1` here?
Answer: Its outcome is “inactive”.

Question: For `CCOc1cc([N+](=O)[O-])c(OCC)cc1N1CCOCC1`, which outcome is on record?
Answer: Its outcome is “inactive”.

Question: For `O=C(O)CCSSCCC(=O)O`, which outcome is on record?
Answer: The outcome was “inactive”.

Question: For `Cc1cc(NC(=O)C2=C(O)c3ccccc3S(=O)(=O)N2C)no1`, which outcome is on record?
Answer: Its outcome is “inactive”.

Question: For `CC(=O)Nc1cccc(C)c1`, which outcome is on record?
Answer: Its outcome is “inactive”.

Question: Which outcome does the source give for `CC(C)(C)OC(=O)c1ccc(O)cc1` here?
Answer: Its outcome is “inactive”.

Question: With `O=C(OCC(COC(=O)c1cccnc1)(COC(=O)c1cccnc1)COC(=O)c1cccnc1)c1cccnc1` as the compound, how does the outcome read?
Answer: The outcome was “inactive”.

Question: Which outcome does the source give for `OC[C@H](Cc1cccc(O)c1)[C@H](CO)Cc1cccc(O)c1` here?
Answer: The outcome was “inactive”.

Question: With `Cc1cc2cc3c(C)cc(=O)oc3c(C)c2o1` as the compound, how does the outcome read?
Answer: Its outcome is “inactive”.

Question: With `COc1ccc(OC)c(Cl)c1` as the compound, how does the outcome read?
Answer: The outcome was “inactive”.

Question: With `N[C@@H](CCC(=O)N[C@@H](CS)C(=O)NCC(=O)O)C(=O)O` as the compound, how does the activity change, negative = cytotoxicity read?
Answer: The activity change, negative = cytotoxicity was -1.04% [at 15.8 µM].

Question: Which outcome does the source give for `CCC(C)(CCC(C)C)C(=O)O` (stereo unspecified) here?
Answer: The outcome was “inactive”.

Question: For `Nc1cccc(O)c1`, which outcome is on record?
Answer: Its outcome is “inactive”.

Question: With `Cc1ccc2ccc(Cl)cc2n1` as the compound, how does the outcome read?
Answer: Its outcome is “inactive”.

Question: Which outcome does the source give for `O=S(=O)(O)c1ccc2cc(O)c(S(=O)(=O)O)cc2c1` here?
Answer: Its outcome is “inactive”.

Question: With `O=C1c2ccccc2C(=O)c2cc(S(=O)(=O)O)ccc21` as the compound, how does the outcome read?
Answer: Its outcome is “inactive”.

Question: With `CC(=O)/C=C/C1C(C)=CCC(C)C1(C)C` (stereo unspecified) as the compound, how does the outcome read?
Answer: Its outcome is “inactive”.

Question: With `CCCOC(=O)C(C)O` (stereo unspecified) as the compound, how does the outcome read?
Answer: Its outcome is “inactive”.

Question: Which activity change, negative = cytotoxicity does the source give for `COC(=O)C1CC(=O)C(C(=O)OC)CC1=O` (stereo unspecified) here?
Answer: Its activity change, negative = cytotoxicity is 8.97% [at 6.97 µM].

Question: With `Oc1ccccc1-c1nnco1` as the compound, how does the outcome read?
Answer: Its outcome is “inactive”.

Question: With `O=C(O)c1ccc(Cl)cc1Cl` as the compound, how does the outcome read?
Answer: The outcome was “inactive”.

Question: For `O=C1c2ccccc2C(=O)C1c1ccccc1`, which outcome is on record?
Answer: Its outcome is “inactive”.

Question: Which outcome does the source give for `BrCc1cccc(Oc2ccccc2)c1` here?
Answer: Its outcome is “inactive”.

Question: For `CCOCCOC(=O)/C=C/c1ccc(OC)cc1`, which outcome is on record?
Answer: The outcome was “inactive”.

Question: With `CC(C)=CCOC(=O)c1ccccc1` as the compound, how does the outcome read?
Answer: The outcome was “inactive”.

Question: For `O=C(/N=N/C(=O)OCc1ccccc1)OCc1ccccc1`, which outcome is on record?
Answer: Its outcome is “inactive”.

Question: With `CC(=O)Nc1ccc(S(=O)(=O)Nc2ccc([N+](=O)[O-])cc2)cc1` as the compound, how does the outcome read?
Answer: Its outcome is “inactive”.

Test system: not listed separately
Test: qHTS assay to identify small molecule antagonists of the retinoid acid receptor (RAR) signaling pathway - cell viability counter screen (AID 1159551); note: nearly all actives have a fitted effect of over 35% in size
Conditions: C3RL4 cells viability, ATP luminescence (CellTiter-Glo), 6 h; series mostly up to 92.4 µM
In short: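 Following overnight attachment, C3RL4 reporter cells received DMSO-dissolved compounds and then retinol (1 uM final). Six hours later at 37 C, ATP content was measured by CellTiter-Glo luminescence.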

Question: With `NNc1nnc(NN)c2ccccc12` as the compound, how does the outcome read?
Answer: The outcome was “inactive”.

Question: Which outcome does the source give for `CC(=O)OC(C)OC(=O)C(C)c1ccc(-c2ccccc2)c(F)c1` (stereo unspecified) here?
Answer: The outcome was “inactive”.

Question: For `NCCN1CCOCC1`, which outcome is on record?
Answer: Its outcome is “inactive”.

Question: For `O=P(O)(O)OP(=O)(O)O`, which outcome is on record?
Answer: Its outcome is “inactive”.

Question: Which outcome does the source give for `Cc1cccc2nccnc12` here?
Answer: Its outcome is “inactive”.

Question: Which outcome does the source give for `O=C(OCC1(COC(=O)c2cccnc2)CCCC(COC(=O)c2cccnc2)(COC(=O)c2cccnc2)C1O)c1cccnc1` here?
Answer: Its outcome is “inactive”.

Question: For `C=CC(OCC)OCC`, which outcome is on record?
Answer: The outcome was “inactive”.

Question: With `C#CC(C)N(C)C(=O)Nc1ccc(Cl)cc1` (stereo unspecified) as the compound, how does the outcome read?
Answer: The outcome was “inactive”.

Question: Which outcome does the source give for `c1ccc2c(c1)ccc1c3ccccc3ccc21` here?
Answer: The outcome was “inactive”.

Question: Which outcome does the source give for `N[C@@H](CCC(=O)Nc1ccc([N+](=O)[O-])cc1)C(=O)O` here?
Answer: The outcome was “inactive”.

Question: With `CC(COC(C)(C)C)OCCCO` (stereo unspecified) as the compound, how does the outcome read?
Answer: Its outcome is “inactive”.

Question: For `CCOC(=O)/C=C/c1ccccc1`, which outcome is on record?
Answer: Its outcome is “inactive”.

Question: Which outcome does the source give for `CCOc1cc([N+](=O)[O-])c(OCC)cc1N1CCOCC1` here?
Answer: The outcome was “inactive”.

Question: For `O=C(O)CCSSCCC(=O)O`, which outcome is on record?
Answer: The outcome was “inactive”.

Question: Which outcome does the source give for `Cc1cc(NC(=O)C2=C(O)c3ccccc3S(=O)(=O)N2C)no1` here?
Answer: Its outcome is “inactive”.

Question: Which outcome does the source give for `CC(=O)Nc1cccc(C)c1` here?
Answer: Its outcome is “inactive”.

Question: Which outcome does the source give for `CC(C)(C)OC(=O)c1ccc(O)cc1` here?
Answer: The outcome was “inactive”.

Question: With `O=C(OCC(COC(=O)c1cccnc1)(COC(=O)c1cccnc1)COC(=O)c1cccnc1)c1cccnc1` as the compound, how does the outcome read?
Answer: Its outcome is “inactive”.

Question: With `OC[C@H](Cc1cccc(O)c1)[C@H](CO)Cc1cccc(O)c1` as the compound, how does the outcome read?
Answer: The outcome was “inactive”.

Question: For `Cc1cc2cc3c(C)cc(=O)oc3c(C)c2o1`, which outcome is on record?
Answer: The outcome was “inactive”.

Question: For `COc1ccc(OC)c(Cl)c1`, which outcome is on record?
Answer: Its outcome is “inactive”.

Question: Which activity change, negative = cytotoxicity does the source give for `N[C@@H](CCC(=O)N[C@@H](CS)C(=O)NCC(=O)O)C(=O)O` here?
Answer: Its activity change, negative = cytotoxicity is 0.178% [at 19 µM].

Question: Which outcome does the source give for `CCC(C)(CCC(C)C)C(=O)O` (stereo unspecified) here?
Answer: Its outcome is “inactive”.

Question: With `Nc1cccc(O)c1` as the compound, how does the outcome read?
Answer: The outcome was “inactive”.

Question: Which outcome does the source give for `Cc1ccc2ccc(Cl)cc2n1` here?
Answer: Its outcome is “inactive”.

Question: Which outcome does the source give for `O=S(=O)(O)c1ccc2cc(O)c(S(=O)(=O)O)cc2c1` here?
Answer: The outcome was “inactive”.

Question: For `O=C1c2ccccc2C(=O)c2cc(S(=O)(=O)O)ccc21`, which outcome is on record?
Answer: The outcome was “inactive”.

Question: With `CC(=O)/C=C/C1C(C)=CCC(C)C1(C)C` (stereo unspecified) as the compound, how does the outcome read?
Answer: The outcome was “inactive”.

Question: Which outcome does the source give for `CCCOC(=O)C(C)O` (stereo unspecified) here?
Answer: Its outcome is “inactive”.

Question: Which activity change, negative = cytotoxicity does the source give for `COC(=O)C1CC(=O)C(C(=O)OC)CC1=O` (stereo unspecified) here?
Answer: Its activity change, negative = cytotoxicity is 3.23% [at 8.39 µM].

Question: Which outcome does the source give for `Oc1ccccc1-c1nnco1` here?
Answer: The outcome was “inactive”.

Question: For `O=C(O)c1ccc(Cl)cc1Cl`, which outcome is on record?
Answer: Its outcome is “inactive”.

Question: For `O=C1c2ccccc2C(=O)C1c1ccccc1`, which outcome is on record?
Answer: The outcome was “inactive”.

Question: Which outcome does the source give for `BrCc1cccc(Oc2ccccc2)c1` here?
Answer: Its outcome is “inactive”.

Question: For `CCOCCOC(=O)/C=C/c1ccc(OC)cc1`, which outcome is on record?
Answer: The outcome was “inactive”.

Question: Which outcome does the source give for `CC(C)=CCOC(=O)c1ccccc1` here?
Answer: Its outcome is “inactive”.

Question: For `O=C(/N=N/C(=O)OCc1ccccc1)OCc1ccccc1`, which outcome is on record?
Answer: The outcome was “inactive”.

Question: For `CC(=O)Nc1ccc(S(=O)(=O)Nc2ccc([N+](=O)[O-])cc2)cc1`, which outcome is on record?
Answer: The outcome was “inactive”.
